# Data from PubChem BioAssay AID720706 (Broad Institute, 2013).
# The whole screen tested about 350,000 compounds, of which about 5,500 (1.6%) were called active.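 The calls were made as follows: active = significant combined selectivity score with lowered wild-type GFP, culture density cut under 30%, mutant RFP and density less affected; inactive = any of these conditions unmet.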 This excerpt belongs to a sample that is enriched for actives.
# Assay: reduced GFP signal of wild-type E. coli, primary screen, bacterial rRNA inhibitor project, GFP/RFP fluorescence, OD600, single point (AID 720706)
# Settings: E. coli WT GFP vs humanized-ribosome RFP mutants, 24 h; GFP signal change (wild-type ribosome): stronger effect = lower value, DMSO median 0, no signal -100; OD600 change: measured here: OD600 growth, DMSO median 0, no signal -100; RFP signal change: measured here: RFP humanized mutant strains, DMSO median 0, no signal -100, concentration not given here
Structure (SMILES),GFP signal change (wild-type ribosome),OD600 change,RFP signal change
COc1cc(NC(=S)NCc2ccco2)c(OC)cc1Cl,4.76% (inactive),2.73%,1.65%
COC(=O)C[C@@H]1CC[C@@H]2[C@H](COc3ccc(NS(=O)(=O)c4ccccc4F)cc3C(=O)N2C)O1,-1.08% (inactive),1.69%,1.71%
COc1ccc(C(=O)NC(=S)NC2CCCCC2)cc1,-49.8% (inactive),-73.1%,-12.9%
CCCN1[C@H](C(=O)N[C@H](C)c2ccccc2)[C@@H](CO)[C@@H]2Cn3c(ccc(-c4ccccc4)c3=O)[C@@H]21,-1.92% (inactive),-37.1%,14.2%
COc1ccc(NCCc2ccccn2)cc1,12.7% (inactive),10.1%,9.18%
CCOc1ccc2nc(C(=O)N3CCCC(C)C3)sc2c1 (stereo not drawn),-6.88% (inactive),-10.3%,-0.532%
CC(C)NC(=O)Nc1ccc2c(c1)CC(=O)N(C)C[C@@H](C)[C@@H](CN(C)C(=O)OC(C)(C)C)O2,2.38% (inactive),4.01%,0.746%
Clc1ccc(Nc2ccc3ccccc3n2)cc1,-54.6% (active),-30%,-18%
Cc1ccc2cc(/C=N/Nc3ccc(C(=O)O)cc3)c(Cl)nc2c1,8.25% (inactive),-7.45%,2.99%
Cc1cc(C(=O)COc2ccccc2Cl)c(C)n1C1CC1,-19.2% (inactive),-34.3%,0.284%
Cc1ccc(S(=O)(=O)N(C)CC(=O)OCC(=O)N2CC(=O)Nc3ccccc32)cc1,2.71% (inactive),-0.97%,0.17%
COc1ccc2c3c(n(C)c2c1)[C@@H](CO)N(S(C)(=O)=O)CC31CCN(C(=O)C2CCC2)CC1,-4.54% (inactive),-7.74%,-2.66%
Cc1ccc(NNC(=O)c2c(F)cccc2Cl)cc1Cl,-32.7% (active),-2.5%,-1.17%
CC(C)NC(=O)N(C)C[C@H]1OCc2ccccc2-c2c(n(C)c3ccccc23)C(=O)N([C@H](C)CO)C[C@@H]1C,0.94% (inactive),5.88%,-4.42%
C[C@H](CO)N1C[C@H](C)[C@H](CN(C)CC2CC2)OCCCC[C@H](C)Oc2ccc(NS(=O)(=O)c3cccs3)cc2C1=O,-0.767% (inactive),-2.73%,-0.839%
CCOc1cc(C=NNC(=O)CCCC(=O)NN=Cc2ccc(O)c(OCC)c2)ccc1O,4.33% (inactive),-0.6%,2.51%

Structure (SMILES),GFP signal change (wild-type ribosome),OD600 change,RFP signal change
Cc1ccc(Cn2nnc3c(=O)[nH]c(C4CCN(S(=O)(=O)/C=C/c5ccccc5)CC4)nc32)cc1,-1.02% (inactive),-8.59%,5.14%
Fc1cccc(Cl)c1CSc1ccc(-c2ccco2)nn1,-21.1% (active),-7.59%,0.773%
COc1cc(Cl)c(S(=O)(=O)N2CCN(Cc3ccc4c(c3)OCO4)CC2)cc1Cl,-5.43% (inactive),-7.87%,-2.97%
Cc1ccccc1NC(=S)NC(=O)Cc1ccc(Cl)cc1,-31.6% (active),-2.94%,1.01%
CCOc1ccc2sc(NS(=O)(=O)c3ccc(N)cc3)nc2c1,-24.1% (active),-5.58%,-5%
O=C(CCc1ccccc1F)N1CCN(c2ccccc2)CC1,-5.11% (inactive),-5.09%,-0.63%
COc1cc(F)c(C2=CC(=O)CC(C)(C)C2)cc1F,-21.1% (active),-16.7%,2.19%
CCN(CC)C(=O)C(=O)Nc1cccc(Br)c1,2.19% (inactive),1.55%,-1.36%
CN1c2ccc(-c3ccc(C#N)cc3)cc2[C@@H]2[C@@H](CCN2C(=O)C2CCCCC2)[C@H]1CO,-6.99% (inactive),-10.9%,6.2%
COc1ccc(-c2nc(CCNC(=O)c3ccc(Br)o3)cs2)cc1,-22.8% (inactive),-75.5%,-22.8%
Cc1ccc2c(N)c(C(=O)c3ccccc3)sc2n1,-33.7% (active),-0.632%,-10.4%
Cc1cc(N2CCN(C)CC2)nc2ccc(NC(=S)N3CCOCC3)cc12,2.14% (inactive),1.93%,-1.37%
CC(C)NC(=O)N(C)C[C@@H]1OCc2ccccc2-c2c(n(C)c3ccccc23)C(=O)N([C@@H](C)CO)C[C@H]1C,1.88% (inactive),-5.55%,-8.97%
CC1CN(c2nc(Nc3ccccc3)nc(N)c2[N+](=O)[O-])CC(C)O1 (stereo not drawn),-35.4% (inactive),-33.8%,-0.525%
Cc1ccc(NC(=O)c2sc3nc(N)c(C#N)cc3c2N)cc1,1.14% (inactive),1.53%,1.97%
